A word on the inhibition: it is the drop in the measured response relative to a control, in per cent.

Structures are written as SMILES. Hit rate of the full screen: of about 200,000 compounds, about 18,000 (9%) were called active. For the sample, actives were picked, then their nearest neighbours and some compounds at random. Values without a mark were called inactive. No stated cut-off is given here; in the data, active means inhibition above about 50%; inactive means the rest.

A short description of this assay: Leishmania major promastigote growth inhibition, primary screen (AID 1063).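 Further: promastigotes grown with compound for 44 hours at 28 °C.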 The settings on record: Leishmania major promastigotes, resazurin fluorescence viability; at 10 µM; hits give high values.
As for `COc1ccccc1NC(=S)NC(=O)C(C)C`, the inhibition is -0.07%. Then `CCn1c(N)c(Br)c(=O)[nH]c1=O`, with -8.78%; and `COc1cccc(NC(=O)NCc2ccc(F)cc2)c1`, with 2.02%; and `O=S(=O)(c1ccc(-c2ccccc2)cc1)N1CCCC1`, with -7.57%.

Consider `CCOC(=O)C1=C(CN2CCCCCC2)NC(=O)NC1c1cccc([N+](=O)[O-])c1` (stereo not given), for which the inhibition was 10.7%.

Consider `CCN1CCN(C(=O)CCN2C(=O)c3ccccc3C2=O)CC1`, for which the inhibition was 4.9%. Then `CCCCCCCCCCOC(=O)C[N+](C)(C)CC1CCCCC1O` (stereo not given), with -3.34%. Then `OCCC1CN(Cc2ccc3nsnc3c2)CCN1C1CCCC1` (stereo not given), with 20.1%; and `COCCC(=O)Nc1ccc2c(c1)CN(C(=O)CCOC)CC2`, with -5.46%. Next, `CC(NC(=O)COC(=O)c1cc(=O)[nH]c2ccccc12)c1ccccc1` (stereo not given): -4.71%.

For the compound `O=C1CC(N2CCN(c3ccc(F)cc3)CC2)C(=O)N1c1ccccc1` (stereo not given), the inhibition is -0.81%. Take `CNC(=S)Nc1ccc([N+](=O)[O-])cc1`: the inhibition was 6.53%. Next, `COCCCNC(=O)c1ccc2c(c1)ncn2-c1ccccc1OC`: -1.51%. Next, `N/C(=N\OC(=O)N1c2ccccc2Sc2ccccc21)c1ccc(Br)cc1`: 26%; `CC1CCCCC1NC(=O)/C(C#N)=C/C=C/c1ccccc1[N+](=O)[O-]` (stereo not given): 69% (active); `Cc1ccc(NC(=O)c2csc3c2CCCC3)cc1`: 12.4%. Then `COC(=O)c1ccc(COC(=O)c2cnccn2)cc1`, with -1.35%; and `COc1cc2c(cc1OC)C(c1ccc(C)o1)CC(=O)N2` (stereo not given), with -5.73%; and `Cc1ccccc1-n1cc(CNC(=O)CC2C(=O)NCCN2C/C=C/c2ccccc2)cn1` (stereo not given), with -1.38%.

`Cc1ccc(-n2c(SCC(=O)NCc3ccc4c(c3)OCO4)nnc2-c2cccnc2)c(C)c1`: the inhibition is 7.56%. Next, `O=C1NC(=O)C2C1C(c1ccc([N+](=O)[O-])cc1)=NN2Cc1ccccc1` (stereo not given): -2.02%; `COc1cc2c(C(=O)N3CCN(C)CC3)c(CSc3ccccc3)n(C)c2cc1Br`: 50.6% (active); `CCOC(=O)c1sc(NC(=O)C(CC)Sc2nccn2C)nc1C` (stereo not given): 9.41%. Then `Cc1nonc1NC(=O)CSc1nc2ccccc2cc1C#N`, with 1.85%; and `Cc1ccc(-n2ncc3c(=O)n(-c4ccc(C)c(C)c4)c(-c4ccco4)nc32)cc1`, with 51.5% (active). Then `O=C(/C=C/c1ccc(Cl)cc1Cl)NCc1ccco1`, with -1.38%.

As for `Cc1cnc(C(=O)OCC(=O)N2CCc3ccccc32)cn1`, the inhibition was 5.21%. Next, `Cc1ccc(NC(=S)N(Cc2ccco2)C(C)c2cccs2)cc1` (stereo not given): 51.8% (active); `Cc1ccc(C2=NN(C(=O)COc3ncnc4ccccc34)C(c3ccco3)C2)cc1` (stereo not given): -5.8%. Next, `C[C@@H](C(=O)N1CCNCC1)n1cc(CCC(=O)O)nn1`: -3.38%; `CC1(C)CC(=O)c2ccc(O)cc2O1`: -5.54%. Then `CCc1ccc2ncc(C(=O)c3ccccc3)c(N3CCOCC3)c2c1`, with 10.5%; and `COc1ccc(C(=O)CSc2nc(C)cc(C)n2)cc1[N+](=O)[O-]`, with 16%; and `CC(=O)c1cccc(-n2nnnc2SCC(=O)NNC(=O)C2CCCCC2)c1`, with -7.09%. As to `COc1ccc(OC)c(C(=O)c2coc3ccc(OC)cc23)c1`, the inhibition is 6.9%. Next, `CC1=NN(c2ccccc2)C(=O)C1C(=O)c1ccc([N+](=O)[O-])cc1` (stereo not given): -7.88%; `Cc1cccc2cc(C#N)c(N3CCCC3)nc12`: 4.74%. With `COC(=O)C1=C(C)Nc2ncnn2C1c1cccnc1` (stereo not given), the inhibition was -4.12%. For the compound `CN1CCN(c2ccc(S(=O)(=O)Nc3ccccc3)cc2[N+](=O)[O-])CC1`, the inhibition was 63.2% (active). Next, `COc1cccc(NC(=O)CN(C)C(C)C(=O)Nc2ccc(C#N)cc2)c1` (stereo not given): 5.24%; `Cc1ccc(NC(=O)OCCNC(=O)c2ccncc2)cc1`: 0.55%. Next, `C=C(C)c1cccc(C(C)(C)NC(=O)NCCN(CC)CC)c1`: 4.54%. Then `O=C(NC1CCN(Cc2ccccc2)CC1)c1ccccc1F`, with 62.4% (active); and `N=c1c2c3c(sc2ncn1N)CCCC3`, with -4.1%. Consider `COc1cc(C(=O)OCc2ccc([N+](=O)[O-])cc2)cc(OC)c1OC`, for which the inhibition was -8.98%. Next, `O=C(CC1CCCCC1)NCc1ccc(F)cc1`: -12.7%; `O=C(CCl)N(Cc1cccc([N+](=O)[O-])c1)c1cccc(Cl)c1`: 101% (active). With `Fc1ccc(CNCc2ccc(Br)cc2)cc1`, the inhibition was 84.8% (active). `O=C(NCCN1CCN(Cc2ccccc2)CC1)c1cc2c(=O)[nH]c3ccccc3c2s1`: the inhibition was 101% (active). Next, `OC(COc1ccc(CN2CCSCC2)cc1)CN1CCCCC1` (stereo not given): 19%; `CC1CN(CCOc2ccccc2[N+](=O)[O-])CC(C)O1` (stereo not given): 8.57%; `COc1ccc(NC(=O)CSc2nc(C)cs2)cc1`: 8.18%. For `O=C(Cc1cc(=O)[nH][nH]1)N/N=C/c1ccccc1[N+](=O)[O-]`, the inhibition is -6.04%. Next, `COc1cc(/C=C2/C(=O)ON=C2C)ccc1OCc1cccc(F)c1`: 53.5% (active); `O=C(CNC(=O)c1cc2c(s1)CCC2)Nc1ccccc1Br`: -6.67%; `CNc1nccc(-c2ccc(Cl)cc2)c1C#N`: -6.29%. In the case of `COc1ccc(O)c(C(=O)c2cnc3c(c2)c(-c2ccc(F)cc2)c(C#N)c(=O)n3C)c1`, the inhibition is 52.4% (active). Then `CC(NC(=O)COC(=O)c1ccc(Cl)cc1O)c1ccc(F)cc1` (stereo not given), with -6.63%.

Consider `O=C(CCC(=O)N1CCN(S(=O)(=O)c2ccccc2)CC1)NC1CCCc2ccccc21` (stereo not given), for which the inhibition is 1.14%. Next, `O=C(COC(=O)CCc1ccc(S(=O)(=O)N2CCOCC2)cc1)Nc1cccc(Cl)c1`: -4.95%.

The values are drawn from PubChem BioAssay AID1063 (University of Pittsburgh Molecular Library Screening Center, 2008).
